Results from PubChem BioAssay (Tox21).
Several values for one entry are separate records, joined by “and”; a condition that tells them apart may be missing. Equal values may be shown once. Records with an inconclusive call do not appear. Activity calls are given as the source filed them. Unless noted, calls follow the shape of the full dose curve.

Key:
[1] = Caspase-3/7 induction in HepG2 cells by small molecules, qHTS assay (AID 1346978; active = well fitted curve in the direction sought with a large enough effect in the repeat runs; an effect the other way counts as inactive or inconclusive; also: nearly all actives have a fitted effect of over 15% in size)
Procedure, shortened: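 Wild-type HepG2 cells (2,000/well) were settled 5 h at 37 C, 5% CO2, then exposed to compounds in DMSO for 17 h. Caspase-3/7 activity was read by luminescence 30 min after adding Caspase-Glo 3/7 reagent at room temperature.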

[2] = target: Acetylcholinesterase (Homo sapiens) (UniProt P22303); experiment: Acetylcholinesterase (AChE) small molecule antagonists: colormetric cell-based qHTS assay (AID 1347395); also: nearly all actives have a fitted effect of over 30% in size
Procedure, shortened: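 Colorimetric readout: DTNB quantifies thiocholine from acetylthiocholine hydrolysed by endogenous AChE of SH-SY5Y cells (2,000/well, plated overnight). Compound pretreatment 30 min, substrate incubation 90 min, both 37 C.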

[3] = target: Acetylcholinesterase (Homo sapiens) (UniProt P22303); experiment: Acetylcholinesterase (AChE) small molecule antagonists: enzyme-based qHTS assay (AID 1347397); conditions: Potency: AChE enzyme activity inhibition; outcome: AChE enzyme activity inhibition; also: nearly all actives have a fitted effect of over 55% in size
Procedure, shortened: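 Recombinant human AChE, dispensed at 50 mU/mL, was preincubated with Tox21 10K compounds or DMSO vehicle for 30 min at room temperature. DTNB plus acetylthiocholine was then added, and thiocholine was measured colorimetrically after a further 10 min.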

[4] = target: Acetylcholinesterase (Homo sapiens) (UniProt P22303); experiment: Acetylcholinesterase (AChE) small molecule antagonists: fluorescence cell-based qHTS assay (AID 1347398); conditions: Potency: AChE activity; outcome: AChE activity; also: nearly all actives have a fitted effect of over 50% in size
Procedure, shortened: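 Human SH-SY5Y cells were plated overnight at 37 C, exposed to compound for 30 min at 37 C, 5% CO2, then given acetylthiocholine plus Thiolite Green for 40 min at room temperature; thiocholine fluorescence (Ex/Em 490/520 nm) reports endogenous AChE activity.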

[5] = target: Acetylcholinesterase (Homo sapiens) (UniProt P22303); experiment: Acetylcholinesterase (AChE) small molecule antagonists: enzyme-based qHTS assay with human liver microsomes (AID 1347399); conditions: Potency: qHTS inhibition; outcome: qHTS inhibition; also: nearly all actives have a fitted effect of over 60% in size
Procedure, shortened: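 Recombinant human AChE (50 mU/mL in the enzyme mix) and human liver microsomes (0.25 mg/mL final) were preincubated with compound and NADPH (0.25 mg/mL final) for 30 min at 37 C. Acetylthiocholine/DTNB was then added; thiocholine was read colorimetrically after 10 min at room temperature.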

[6] = target: Glucocorticoid receptor (Homo sapiens) (UniProt P04150); experiment: qHTS assay to identify small molecule agonists of the glucocorticoid receptor (GR) signaling pathway (AID 720691; active = well fitted activation curve with a large enough effect in the signal ratio in the repeat runs, not every such curve was filed as active; the % refers to the signal ratio)
Procedure, shortened: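 Fluorescence intensity from LiveBLAzer B/G FRET substrate (2 h, room temperature) reports beta-lactamase expression driven by the glucocorticoid response element in GR-bla HeLa cells after 18 h compound exposure at 37 C.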

[7] = target: Nuclear receptor subfamily 1 group I member 2 (Rattus norvegicus) (UniProt Q9R1A7); experiment: Rat pregnane X receptor (rPXR) activation by small molecules, qHTS assay (AID 1346983; active = well fitted curve in the direction sought with a large enough effect in the repeat runs; an effect the other way counts as inactive or inconclusive; also: nearly all actives have a fitted effect of over 20% in size); conditions: rPXR luciferase reporter cells, One-Glo luminescence, 24 h; max activation: hits give high values
Procedure, shortened: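 Cell-based rPXR luciferase reporter assay, 2,000 cells per well, rested 5hr at 37 C before compound addition in DMSO, then 24 hr at 37 C. One-Glo reagent was added and luminescence read after 30 min at room temperature.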

[8] = target: Nuclear receptor subfamily 1 group I member 2 (Homo sapiens) (UniProt O75469); experiment: CYP3A4 induction through human pregnane X receptor (PXR) by small molecules, qHTS assay (AID 1346984; active = well fitted curve in the direction sought with a large enough effect in the repeat runs; an effect the other way counts as inactive or inconclusive; also: nearly all actives have a fitted effect of over 40% in size)
Procedure, shortened: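 Luminescence readout: luciferase signal after One-Glo (30 min, room temperature), following 3 h at 37C with 3uM final Luciferin-IPA P450 substrate. Cells were DPX-2 (HepG2, PXR/CYP3A4-luc co-transfected) dosed for 24 h.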

[9] = target: Nuclear receptor subfamily 1 group I member 2 (Homo sapiens) (UniProt O75469); experiment: Human pregnane X receptor (PXR) activation by small molecules, qHTS assay (AID 1346985; active = well fitted curve in the direction sought with a large enough effect in the repeat runs; an effect the other way counts as inactive or inconclusive; also: nearly all actives have a fitted effect of over 40% in size)
Procedure, shortened: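 DPX-2 cells (HepG2 co-transfected with a PXR response element and a CYP3A4-promoter luciferase construct) were seeded at 2,000 per well, rested 5 hr at 37C, then exposed to DMSO-dissolved compounds for 24 hr. Activation was read as luciferase luminescence.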

[10] = target: Peroxisome proliferator-activated receptor delta (Homo sapiens) (UniProt Q03181); experiment: qHTS assay to identify small molecule agonists of the peroxisome proliferator-activated receptor delta (PPARd) signaling pathway (AID 743212)
Procedure, shortened: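 GeneBLAzer PPARd UAS-bla HEK293H cells (beta-lactamase reporter under UAS control), plated and rested 5 h at 37 C, then exposed to compounds in DMSO at 37 C; LiveBLAzer B/G FRET substrate added, 2 h room temperature, fluorescence read.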

[11] = target: Androgen receptor (Homo sapiens) (UniProt P10275); experiment: qHTS assay to identify small molecule antagonists of the androgen receptor (AR) signaling pathway (AID 743035; active = well fitted inhibition curve with a large enough effect in the signal ratio in the repeat runs, not every such curve was filed as active; the % refers to the signal ratio; also: potency is read from the fitted curve at half-maximal effect)
Procedure, shortened: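 Fluorescence from a beta-lactamase FRET substrate (LiveBLAzer B/G, 2 h, room temperature) measured inhibition of R1881-stimulated signaling in GeneBLAzer AR-UAS-bla HEK293 cells exposed to compound for 16 h at 37C.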

[12] = target: Androgen receptor (Homo sapiens) (UniProt P10275); experiment: qHTS assay to identify small molecule agonists of the androgen receptor (AR) signaling pathway (AID 743036; active = well fitted activation curve with a large enough effect in the signal ratio in the repeat runs, with a control signal flat, not every such curve was filed as active; the % refers to the signal ratio)
Procedure, shortened: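 Activation was read as beta-lactamase FRET signal from LiveBLAzer B/G substrate, added for 2 h at room temperature. Before that, GeneBLAzer AR-UAS-bla GripTite (HEK293) cells had 16 h compound exposure at 37C.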

[13] = target: Androgen receptor (Homo sapiens) (UniProt P10275); experiment: qHTS assay to identify small molecule agonists of the androgen receptor (AR) signaling pathway using the MDA cell line (AID 743040; active = well fitted curve in the direction sought with a large enough effect in the repeat runs; an effect the other way counts as inactive or inconclusive; also: nearly all actives have a fitted effect of over 20% in size; also: potency is read from the fitted curve at half-maximal effect)
Procedure, shortened: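 MDA-kb2 breast carcinoma cells stably carrying an MMTV-driven luciferase reporter (AR- and GR-responsive) were seeded and held 5 h at 37C, 0% CO2, then exposed to compounds in DMSO for 16 h. Luminescence was read 30 min after ONE-Glo addition.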

[14] = target: Androgen receptor (Homo sapiens) (UniProt P10275); experiment: qHTS assay to identify small molecule antagonists of the androgen receptor (AR) signaling pathway using the MDA cell line (AID 743042; active = well fitted curve in the direction sought with a large enough effect in the repeat runs; an effect the other way counts as inactive or inconclusive; also: nearly all actives have a fitted effect of over 55% in size)
Procedure, shortened: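 MDA-kb2 cells (human breast carcinoma, stably carrying an MMTV-luciferase reporter responsive to AR and GR) were plated at 3,000 cells/well and preincubated 5 hr at 37C, then given compound plus R1881 agonist for 16 h. ONE-Glo luminescence was read.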

[15] = target: Androgen receptor (Homo sapiens) (UniProt P10275); experiment: qHTS assay to identify small molecule agonists of the androgen receptor (AR) signaling pathway in the presence of an antagonist (AID 1259381); also: nearly all actives have a fitted effect of over 15% in size
Procedure, shortened: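 MDA-kb2 cells, 3,000/well, rested 5hr at 37C/0% CO2 → nilutamide 3.0uM final or buffer → compounds, 15 conc. → 16hr at 37C → ONE-Glo, 30min RT → luminescence.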

[16] = qHTS assay for small molecule activators of the heat shock response signaling pathway (AID 743210; active = well fitted activation curve with a large enough effect in the signal ratio in the repeat runs, with a control signal flat, not every such curve was filed as active; the % refers to the signal ratio; also: series mostly up to about 63 µM)
Procedure, shortened: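 HSE-bla HeLa cells (beta-lactamase reporter under heat shock response elements) were exposed to compounds for 5 h at 37 C, then loaded with LiveBLAzer B/G FRET substrate for 2.5 h at room temperature before fluorescence reading.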
% is scaled to controls: 0 for no effect and ±100 for the full control effect.

Chain of Nuclear receptor subfamily 1 group I member 2 (Rattus norvegicus) (Q9R1A7 whole entry, looked up): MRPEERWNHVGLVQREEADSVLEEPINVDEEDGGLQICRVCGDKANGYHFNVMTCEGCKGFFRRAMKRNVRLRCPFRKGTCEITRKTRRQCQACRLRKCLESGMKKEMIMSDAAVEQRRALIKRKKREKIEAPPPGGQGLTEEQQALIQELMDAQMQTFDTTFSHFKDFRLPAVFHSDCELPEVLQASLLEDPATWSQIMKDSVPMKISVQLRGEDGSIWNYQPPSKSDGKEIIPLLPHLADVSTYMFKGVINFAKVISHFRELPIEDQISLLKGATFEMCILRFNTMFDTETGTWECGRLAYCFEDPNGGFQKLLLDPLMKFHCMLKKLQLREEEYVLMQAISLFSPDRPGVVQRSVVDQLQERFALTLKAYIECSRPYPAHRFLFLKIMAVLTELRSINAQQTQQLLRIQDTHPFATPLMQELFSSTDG
Chain of Androgen receptor (Homo sapiens) (P10275 whole entry, looked up): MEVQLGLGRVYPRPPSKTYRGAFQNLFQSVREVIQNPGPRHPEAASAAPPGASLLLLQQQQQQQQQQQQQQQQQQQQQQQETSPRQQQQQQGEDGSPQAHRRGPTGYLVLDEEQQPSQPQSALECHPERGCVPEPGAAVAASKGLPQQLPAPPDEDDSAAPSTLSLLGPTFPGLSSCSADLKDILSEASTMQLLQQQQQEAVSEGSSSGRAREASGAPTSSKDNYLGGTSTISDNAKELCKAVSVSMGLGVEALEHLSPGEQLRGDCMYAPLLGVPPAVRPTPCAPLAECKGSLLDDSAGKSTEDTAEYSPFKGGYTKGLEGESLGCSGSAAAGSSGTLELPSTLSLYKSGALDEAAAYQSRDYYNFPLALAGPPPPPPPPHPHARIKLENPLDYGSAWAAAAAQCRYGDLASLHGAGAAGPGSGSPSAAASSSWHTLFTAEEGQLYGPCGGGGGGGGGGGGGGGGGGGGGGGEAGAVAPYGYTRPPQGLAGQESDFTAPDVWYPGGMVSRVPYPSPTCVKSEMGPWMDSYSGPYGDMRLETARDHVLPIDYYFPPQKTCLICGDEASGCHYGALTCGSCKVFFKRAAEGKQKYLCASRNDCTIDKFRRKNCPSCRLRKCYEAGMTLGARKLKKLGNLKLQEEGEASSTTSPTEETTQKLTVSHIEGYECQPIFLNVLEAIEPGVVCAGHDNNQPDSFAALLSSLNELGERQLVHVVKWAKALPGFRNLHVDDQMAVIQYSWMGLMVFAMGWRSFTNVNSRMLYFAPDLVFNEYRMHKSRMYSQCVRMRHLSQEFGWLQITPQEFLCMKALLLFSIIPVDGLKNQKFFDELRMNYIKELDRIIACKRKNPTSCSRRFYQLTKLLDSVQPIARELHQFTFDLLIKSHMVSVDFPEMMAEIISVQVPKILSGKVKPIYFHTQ
Chain of Glucocorticoid receptor (Homo sapiens) (P04150 whole entry, looked up): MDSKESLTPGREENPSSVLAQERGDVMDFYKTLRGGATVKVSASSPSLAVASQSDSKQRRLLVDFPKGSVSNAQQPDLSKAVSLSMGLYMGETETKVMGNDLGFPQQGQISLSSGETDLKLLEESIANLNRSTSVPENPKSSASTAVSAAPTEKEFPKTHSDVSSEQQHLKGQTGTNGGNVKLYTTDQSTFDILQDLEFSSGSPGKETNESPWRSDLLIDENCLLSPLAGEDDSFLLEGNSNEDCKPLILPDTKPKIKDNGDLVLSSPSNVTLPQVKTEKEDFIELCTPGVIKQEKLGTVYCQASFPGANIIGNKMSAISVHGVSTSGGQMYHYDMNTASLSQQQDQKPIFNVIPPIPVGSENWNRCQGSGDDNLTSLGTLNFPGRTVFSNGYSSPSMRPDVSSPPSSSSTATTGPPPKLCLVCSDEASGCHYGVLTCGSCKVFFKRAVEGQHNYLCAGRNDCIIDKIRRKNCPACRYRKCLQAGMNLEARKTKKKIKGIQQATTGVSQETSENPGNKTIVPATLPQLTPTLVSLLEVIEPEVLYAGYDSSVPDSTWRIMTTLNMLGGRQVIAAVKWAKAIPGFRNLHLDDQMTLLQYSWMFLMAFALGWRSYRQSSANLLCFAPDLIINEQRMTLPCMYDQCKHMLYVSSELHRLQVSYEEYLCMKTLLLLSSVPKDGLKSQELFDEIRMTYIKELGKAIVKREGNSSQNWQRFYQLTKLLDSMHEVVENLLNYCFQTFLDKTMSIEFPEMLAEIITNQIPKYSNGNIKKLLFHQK
Chain of Acetylcholinesterase (Homo sapiens) (P22303 whole entry, looked up): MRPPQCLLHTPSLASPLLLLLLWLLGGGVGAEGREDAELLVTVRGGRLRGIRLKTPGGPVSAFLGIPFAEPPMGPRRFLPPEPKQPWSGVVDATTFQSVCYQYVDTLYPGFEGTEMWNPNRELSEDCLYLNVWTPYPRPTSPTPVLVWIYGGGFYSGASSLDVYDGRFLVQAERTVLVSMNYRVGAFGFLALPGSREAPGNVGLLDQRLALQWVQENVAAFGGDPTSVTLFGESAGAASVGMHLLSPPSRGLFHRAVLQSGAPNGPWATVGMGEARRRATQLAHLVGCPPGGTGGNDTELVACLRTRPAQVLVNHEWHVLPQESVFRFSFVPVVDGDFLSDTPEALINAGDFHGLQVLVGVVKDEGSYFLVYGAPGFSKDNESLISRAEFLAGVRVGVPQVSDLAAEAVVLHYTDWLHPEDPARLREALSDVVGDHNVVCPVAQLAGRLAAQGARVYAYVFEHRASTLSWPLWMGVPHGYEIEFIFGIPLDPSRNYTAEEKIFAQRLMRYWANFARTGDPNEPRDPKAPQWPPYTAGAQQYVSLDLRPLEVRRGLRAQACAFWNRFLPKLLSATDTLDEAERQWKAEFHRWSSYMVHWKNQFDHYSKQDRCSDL
Chain of Peroxisome proliferator-activated receptor delta (Homo sapiens) (Q03181 whole entry, looked up): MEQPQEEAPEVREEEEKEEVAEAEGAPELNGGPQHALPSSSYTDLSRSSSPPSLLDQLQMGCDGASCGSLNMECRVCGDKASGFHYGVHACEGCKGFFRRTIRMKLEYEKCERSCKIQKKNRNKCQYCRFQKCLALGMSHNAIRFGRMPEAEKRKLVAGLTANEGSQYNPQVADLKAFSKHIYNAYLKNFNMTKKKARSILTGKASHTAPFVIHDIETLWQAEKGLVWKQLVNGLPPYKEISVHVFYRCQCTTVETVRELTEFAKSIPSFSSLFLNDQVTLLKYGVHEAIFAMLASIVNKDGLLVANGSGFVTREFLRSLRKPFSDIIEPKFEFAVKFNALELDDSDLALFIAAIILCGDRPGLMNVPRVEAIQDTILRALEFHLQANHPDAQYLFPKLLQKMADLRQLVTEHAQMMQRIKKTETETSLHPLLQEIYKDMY

COc1cc2c(cc1OC)[C@@H]1CC(=O)[C@@H](CC(C)C)CN1CC2
inactive: Potency [1] | Potency [2] | Potency [3] | Potency [4] | Potency [5]

CC1(C)C(C=C(Cl)Cl)C1C(=O)OCc1cccc(Oc2ccccc2)c1 (configuration not stated)
inactive: Potency [1] | Potency [2] | Potency [3] | Potency [4] | Potency [5]

Nc1ccc(N)c2ccccc12
inactive: Potency [1] | Potency [2] | Potency [3] | Potency [5]

CN=C1CN(O)C(c2ccccc2)=c2cc(Cl)ccc2=N1
inactive: Potency [6] | max activation [7] -1.86% and 4.26% | Potency [8] | Potency [9]

C=CCOc1c(Br)cc(C(C)(C)c2cc(Br)c(OCC=C)c(Br)c2)cc1Br
inactive: outcome [10] | Potency [1] | Potency [2] | Potency [3] | Potency [4] | Potency [5]

CNC(=O)Oc1ccc2c(c1)[C@]1(C)CCN(C)[C@@H]1N2C
inactive: Potency [1]

CCC(N)Cc1c[nH]c2ccccc12 (configuration not stated)
inactive: max activation [7] -0.551% | Potency [8] | Potency [9]

C[C@@H]1[C@H]2Cc3ccc(O)cc3[C@]1(C)CCN2C
inactive: Potency [6]

CCCCNC(C)(C)[P+](=O)O
inactive: Potency [11] | Potency [12] | Potency [13] | Potency [14]

CN1CC[C@@]23CCCC[C@@H]2[C@@H]1Cc1ccc(O)cc13
inactive: Potency [12] | Potency [14]
active: Potency [13] 26.6 µM

Clc1cc(Cl)c(-c2c(Cl)c(Cl)cc(Cl)c2Cl)cc1Cl
inactive: Potency [1] | Potency [2] | Potency [3] | Potency [4] | Potency [5]

c1ccc(-c2ccccc2-c2ccccc2)cc1
inactive: Potency [15] | Potency [2] | Potency [3] | Potency [4] | Potency [5]

COc1cc([C@@H]2c3cc4c(cc3[C@H](O)[C@H]3COC(=O)[C@H]23)OCO4)cc(OC)c1OC
inactive: Potency [1] | Potency [3] | Potency [4] | Potency [5]

C#CC(C)(O)CC (configuration not stated)
inactive: max activation [7] -2.56% | Potency [8] | Potency [9]

Brc1ccc(Oc2ccc(Br)cc2)cc1
inactive: Potency [16] | Potency [1] | Potency [2] | Potency [3] | Potency [4] | Potency [5]

C[C@@H]([C@H](O)c1ccccc1)N(C)C
inactive: max activation [7] -2.62% | Potency [8] | Potency [9]

O=C(Cl)c1cccc(C(=O)Cl)c1
inactive: Potency [1] | Potency [2] | Potency [3] | Potency [4] | Potency [5]

CCCCCc1cc(O)c2c(c1)OC(C)(C)c1ccc(C)cc1-2
active: Potency [11] 16.9 µM
inactive: Potency [13]

CN(C)CCCCCCN(C)C (tested in a mixture with another compound)
inactive: Potency [6]

Cc1c(N)cccc1N
inactive: Potency [1] | Potency [2] | Potency [3] | Potency [4] | Potency [5]

CCOC(=O)C1(c2ccccc2)CCCN(C)CC1 (configuration not stated)
inactive: Potency [6]

CN1[C@@H]2CC[C@H]1CC(OC(=O)C(CO)c1ccccc1)C2 (some centres not stated)
inactive: Potency [1]

Cc1ccc(C)cc1
inactive: Potency [1] | Potency [2] | Potency [3] | Potency [4] | Potency [5]
